In PubChem BioAssay AID504339 (National Center for Advancing Translational Sciences (NCATS), 2011):
Hit rate of the full screen: of about 390,000 compounds, about 17,000 (4.4%) were called active. Not shown: some 8% with an inconclusive outcome. The call rests on the fitted dose curve; in most records, active means well fitted inhibition curve with a large enough effect; inconclusive means small, poorly fitted or top-dose-only effect; inactive means no such curve, though single readings can be large or run the other way. The entries come from a sample that favours actives as a whole.

Biological target: Lysine-specific demethylase 4A (Homo sapiens) (UniProt O75164)
Experiment: qHTS Assay for Inhibitors of JMJD2A-Tudor Domain; further: nearly all actives have a fitted effect of over 50% in size
Conditions: AlphaScreen JMJD2A-Tudor / H3K4me3 peptide binding; series mostly up to 114 µM; activity change, negative = inhibition: at the top concentration
On the % scale 0 is the no-effect control and ±100 the full control effect; potency means the concentration at half of the fitted maximal effect.

Sequence of Lysine-specific demethylase 4A (Homo sapiens) (O75164 whole entry, looked up, the tested form may be a part): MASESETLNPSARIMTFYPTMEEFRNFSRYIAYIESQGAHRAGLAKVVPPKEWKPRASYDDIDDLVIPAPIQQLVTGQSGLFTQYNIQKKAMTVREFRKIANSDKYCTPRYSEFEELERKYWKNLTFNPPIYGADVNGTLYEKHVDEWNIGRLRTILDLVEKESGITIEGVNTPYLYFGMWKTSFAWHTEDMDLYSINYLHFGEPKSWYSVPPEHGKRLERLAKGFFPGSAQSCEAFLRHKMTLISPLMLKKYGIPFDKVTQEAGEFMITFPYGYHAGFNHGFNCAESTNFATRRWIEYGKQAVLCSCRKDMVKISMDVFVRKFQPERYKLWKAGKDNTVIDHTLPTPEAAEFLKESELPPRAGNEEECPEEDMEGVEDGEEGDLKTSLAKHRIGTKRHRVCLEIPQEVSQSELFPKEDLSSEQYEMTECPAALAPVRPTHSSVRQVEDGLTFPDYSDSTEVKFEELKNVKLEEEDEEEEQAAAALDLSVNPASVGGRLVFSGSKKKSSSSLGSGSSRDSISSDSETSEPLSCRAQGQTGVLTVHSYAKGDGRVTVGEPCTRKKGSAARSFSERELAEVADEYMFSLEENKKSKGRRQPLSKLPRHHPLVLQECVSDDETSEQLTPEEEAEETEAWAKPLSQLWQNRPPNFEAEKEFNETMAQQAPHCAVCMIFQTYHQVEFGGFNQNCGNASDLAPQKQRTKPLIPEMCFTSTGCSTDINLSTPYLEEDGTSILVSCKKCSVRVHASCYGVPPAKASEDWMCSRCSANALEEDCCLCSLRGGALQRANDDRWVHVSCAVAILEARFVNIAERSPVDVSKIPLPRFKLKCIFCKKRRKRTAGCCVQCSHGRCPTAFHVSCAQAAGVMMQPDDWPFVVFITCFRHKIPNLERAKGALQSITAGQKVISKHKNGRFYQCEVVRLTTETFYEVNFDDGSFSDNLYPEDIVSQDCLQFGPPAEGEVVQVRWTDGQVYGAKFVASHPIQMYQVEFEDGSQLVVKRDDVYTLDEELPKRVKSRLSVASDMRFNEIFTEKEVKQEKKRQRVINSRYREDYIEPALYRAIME

| Compound | activity change, negative = inhibition | Potency |
| --- | --- | --- |
| CCC(=O)N1CCc2cc(Br)cc(S(=O)(=O)NCc3ccc(Cl)cc3)c21 | -21.2% (inactive) | – |
| CC(C)c1ccc(NC(=S)NC2CC3C=CC2C3)cc1 (centres undefined) | -10% (inactive) | – |
| Cc1ccccc1Nc1nc(N)nc(CSc2ccccc2)n1 | -23.1% (inactive) | – |
| O=C(Nc1ccccc1)Oc1cccc2cccnc12 | – | 15.8 µM (active) |
| COc1ccc(CSc2nnnn2-c2ccc(C(=O)O)cc2)cc1 | 4.63% (inactive) | – |
| O=C(Nc1nnc(-c2ccco2)o1)c1ccc(S(=O)(=O)N2CCOCC2)cc1 | – | 79.4 µM (active) |
| CCc1cccc(CC)c1NC(=O)Cn1c(=O)c(-c2cc(C)ccc2NC(C)=O)nc2ccccc21 | -16.2% (inactive) | – |
| COC(=O)CN1C(=O)CSc2ccc(S(=O)(=O)Nc3cc(C)ccc3C)cc21 | -13.4% (inactive) | – |
| CCCN1CCN(CCCNC(=O)Cn2nc(CC)n3c(cc4occc43)c2=O)CC1 | -16.1% (inactive) | – |
| Cc1ccc(OCC(=O)OCc2cc(=O)n3nc(C4CC4)sc3n2)cc1C | -12.3% (inactive) | – |
| COc1cc(Cl)c(C)cc1Nc1nnc(-n2nc(C)cc2C)c2ccccc12 | -0.662% (inactive) | – |
| CSc1ccc(NC(=O)Cn2nnnc2-c2ccccc2F)cc1 | -16.4% (inactive) | – |
| Cc1cc(C)cc(Nc2ncnc3onc(-c4ccc(F)cc4)c23)c1 | 19.4% (inactive) | – |
| Cc1cccc(C)c1NC(=O)CCCSc1nnc(-c2ccco2)n1-c1ccccc1 | -27.9% (inactive) | – |
| CCN1CCN(Cc2c(O)ccc3oc(C)c(C(=O)Nc4ccc(C)cc4C)c23)CC1 | -20.1% (inactive) | – |
| COc1ccc(Br)cc1/C=N/Nc1ccc(S(=O)(=O)Nc2ccccc2C(=O)O)cc1[N+](=O)[O-] | – | 17.8 µM (active) |
| O=C(NC1CC(=O)N(c2ccc(Cl)cc2)C1)C1CCCC1 (centres undefined) | -2.92% (inactive) | – |
| C=CCn1c(C23CC4CC(CC(C4)C2)C3)n[nH]c1=S | – | 11.2 µM (active) |
| Cc1ccccc1OCC(=O)Nc1c(C(=O)Nc2ccccc2F)oc2ccccc12 | -2.65% (inactive) | – |
| Cc1ccc(C(=O)N/C(=C/c2cccs2)C(=O)NCC2CCCO2)cc1 (centres undefined) | -4.23% (inactive) | – |
| c1ccc(-c2nnc3n2NC(c2ccc4c(c2)OCO4)S3)cc1 (centres undefined) | – | 22.4 µM (active) |
| CCOc1ccc(NC(=O)Nc2cc(C)on2)cc1 | -0.741% (inactive) | – |

| Compound | activity change, negative = inhibition | Potency |
| --- | --- | --- |
| O=C(CSc1cccc2cccnc12)N/N=C/c1cccnc1 | -4.86% (inactive) | – |
| Cc1ccc(-c2cc(C(=O)Oc3ccccc3Cl)no2)cc1C | 101% (inactive) | – |
| CCn1cc2nc(SCc3cccc(F)c3)n(CCc3ccccc3)c(=O)c2n1 | -13.6% (inactive) | – |
| O=C1CSC2(C(=O)N(Cc3ccccc3)c3ccccc32)N1c1cccc(F)c1 (centres undefined) | -8.97% (inactive) | – |
| Cc1ccc2c(c1)C(c1ccccc1)N(C(=O)c1ccc(S(=O)(=O)N3CCOCC3)cc1)CC(=O)N2 (centres undefined) | – | 50.1 µM (active) |
| CCCCCCn1nnc2sc(-c3ccccc3)cc2c1=O | -6.6% (inactive) | – |
| COCCCNC(=S)NC(=O)c1ccc([N+](=O)[O-])cc1 | -20% (inactive) | – |
| CC(C)=CCc1ccc(O)c(=O)cc1C(C)C | – | 56.2 µM (active) |
| Cc1cc(C)c(/C=C/c2onc(C)c2S(=O)(=O)N2CCC(C(=O)Nc3ccc(Cl)cc3C)CC2)c(C)c1 | -1.92% (inactive) | – |
| Cc1ccc2nc(/C(C#N)=C/c3ccc(-c4ccc(C(=O)OC(C)C)cc4)o3)[nH]c2c1 | -5.6% (inactive) | – |
| CCCn1c2ccccc2c2cnn(CC(=O)N(CC)c3cc(C)ccc3C)c(=O)c21 | -20.1% (inactive) | – |
| O=S(=O)(c1ccccc1)c1nc(-c2ccccc2)oc1NCCCN1CCOCC1 | -22.2% (inactive) | – |
| O=C(N/N=C/c1cccc(OC(=O)c2ccc([N+](=O)[O-])cc2)c1)c1cccnc1 | -9.12% (inactive) | – |
| COC(=O)c1ccc(NC(=O)CCc2c(C)nn(-c3ccc(N4CCCC4)nn3)c2C)cc1 | -28% (inactive) | – |
| O=c1cc(CSc2ncn[nH]2)[nH]c2ccc(F)cc12 | 0.649% (inactive) | – |
| Cc1cc(C)cc(NC(=O)CSc2nc(=O)n(CCN3CCOCC3)c3c2CCC3)c1 | -23.1% (inactive) | – |
| CCOc1ccc(S(=O)(=O)N(CC(=O)NCCSCc2ccc(C)cc2)c2ccccc2)cc1 | -10% (inactive) | – |
| Cc1cccc(NC(=O)c2ccc(F)c(S(=O)(=O)N(C)C3CCCCC3)c2)c1 | -12.2% (inactive) | – |
| CN1CCN(CCCNC(=O)c2ccc(/C=C3\Oc4ccccc4N(Cc4ccc(Cl)cc4)C3=O)cc2)CC1 | -1.17% (inactive) | – |
| CCOc1ccccc1N1CCN(C(=O)c2ccc3[nH]c(C)c(C)c3c2)CC1 | – | 56.2 µM (active) |
| Cc1ccccc1CNC(=O)c1ccc(NC(=O)N2CCCCc3ccccc32)cc1 | -8.67% (inactive) | – |
| COc1ccc(CCN2C(=O)N(c3cccc(OC)c3)C(=O)C2CC(=O)Nc2ccccc2)cc1 (centres undefined) | -21.2% (inactive) | – |

| Compound | activity change, negative = inhibition | Potency |
| --- | --- | --- |
| CN(C)c1nc(Nc2ccc(Cl)c(Cl)c2)nc(N(C)C)n1 | – | 14.1 µM (active) |
| COc1ccc(-c2cn3nc(N4CCCC(C(=O)NCCCOC(C)C)C4)sc3n2)cc1 (centres undefined) | -17.2% (inactive) | – |
| CCOc1ccc(N(CC)S(=O)(=O)N2CCCC(C(=O)NCc3ccc(Cl)cc3)C2)cc1 (centres undefined) | -9.16% (inactive) | – |
| CCN(CC)c1ccc(C2C(C(N)=O)=C(C)Nc3nc(SCc4ccccc4)nn32)cc1 (centres undefined) | -2.39% (inactive) | – |
| COC(=O)c1ccc(OC)c(Cn2c(=O)n(Cc3ccccc3)c(=O)c3c2c2cc(OC)ccc2n3C)c1 | -11.3% (inactive) | – |
| CCCCN1C(=O)/C(=C/C=C2/C=Cc3ccccc3N2CC)SC1=S | -28.7% (inactive) | – |
| COc1cc(OC)c2c(c1)OC(=O)CC2c1cc(OC)c(OC)c(OC)c1 (centres undefined) | -10.1% (inactive) | – |
| CCOc1ccc(-n2c(C)nc3c(cnn3-c3ccc(C)cc3)c2=O)cc1 | 2% (inactive) | – |
| COc1ccc(C/C(N)=N/OC(=O)c2ccco2)cc1OC | – | 44.7 µM (active) |
| Cc1ccc(C)c(S(=O)(=O)c2nnn3c2nc(N2CCOCC2)c2sccc23)c1 | 4.4% (inactive) | – |
| COc1ccc(C(=O)N2CCC(c3nc4ccccc4o3)CC2)cc1 | -8.61% (inactive) | – |
| COCc1c(N)c(C)nc(Cl)c1C#N | – | 11.2 µM (active) |
| Fc1ccc(-c2nn(-c3ccccc3Cl)c3c2cnc2ccccc23)cc1 | -10.6% (inactive) | – |
| CCOC(=O)C1=C(c2ccc(OC)cc2)C(=O)c2ccccc2C1=O | – | 39.8 µM (active) |
| CCCOc1ccccc1-c1nc(SCCC(=O)O)n[nH]1 | -21.8% (inactive) | – |
| CC(=O)N1c2ccc(S(=O)(=O)N(C)CC(=O)N(C)Cc3ccccc3)cc2CC1C (centres undefined) | -10.5% (inactive) | – |
| O=c1cc(CO)oc(CN2CCC(Cc3ccccc3)CC2)c1O | -4.12% (inactive) | – |
| Nc1ccc(C(=O)Nc2ccccc2N)cc1 | -8.97% (inactive) | – |
| COc1ccc(CNc2nc(-c3ccc(Cl)cc3)cc(C(F)(F)F)n2)cc1 | 100% (inactive) | – |
| Cc1c(CCNC(=O)c2ccc(C(F)(F)F)cc2)sc2nc(-c3ccc(F)cc3)nn12 | -12% (inactive) | – |
